In PubChem BioAssay:
Activity calls are given as the source filed them.

test: optical density shifts of acrAB sulA E. coli – strain DRC41, OD650, 48 h, E. coli filamentation inducer project, primary screen (AID 1152); conditions: higher = more signal, called active from +8 up or from −8 down;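 note: E. coli MC1000 strain DRC41 lacking acrAB efflux pump and sulA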

Question: With `CCCc1cc2c(n1Cc1cc(F)cc(F)c1)C(C)C1CN(C(=O)c3ccccc3)C(C)(C(=O)OC)C21` (stereo not given) as the molecule, how does the z-score read?
Answer: -1.55 (inactive)

Question: Which z-score does the source give for `CCCC[C@@H]1C[C@H]1[C@@H](NC(=O)c1ccco1)c1ccc(-c2ccccc2)cc1` here?
Answer: -1.73 (inactive)

Question: With `C=CC[C@@]12N=C(c3ccc(OCCCO)cc3)O[C@@H]1c1ccccc1N(C)C2=O` as the molecule, how does the z-score read?
Answer: 1.12 (inactive)

Question: Which z-score does the source give for `COC(=O)[C@@]1(Cc2ccccc2)N=C(c2ccc(OCCCO)cc2)O[C@H]1c1ccccc1` here?
Answer: 0.792 (inactive)

Question: For `COc1cccc(-c2cccc(=O)o2)c1`, which z-score is on record?
Answer: 0.0997 (inactive)

Question: With `C=C[C@H](CO[Si](CC)(CC)CC)N(Cc1ccc(OC(C)=O)c(OC)c1)S(=O)(=O)c1ccc(Br)cc1` as the molecule, how does the z-score read?
Answer: 0.719 (inactive)

Question: Which z-score does the source give for `NC(=O)NCC#Cc1ccc2c(c1)[C@]1(C(=O)N2)[C@H](c2ccc(O)cc2)N2[C@H](c3ccccc3)[C@H](c3ccccc3)OC(=O)[C@H]2[C@@H]1C(=O)O` here?
Answer: -0.876 (inactive)

Question: For `COC(=O)C[C@H]1O[C@]2(C(=O)N(C)c3ccccc32)[C@@H](C)[C@@H]1[Si](C)(C)F`, which z-score is on record?
Answer: 2.91 (inactive)

Question: For `O=C1C2C=CC(C(O)c3cc(C(F)(F)F)cc(C(F)(F)F)c3)N(n3cnnc3)C2C(=O)N1Cc1ccccc1` (stereo not given), which z-score is on record?
Answer: -0.546 (inactive)

Question: With `Cc1nc2cc(Br)ccc2c(=O)o1` as the molecule, how does the z-score read?
Answer: 0.776 (inactive)

Question: Which z-score does the source give for `C=C(CCCC)/C(=C/C[C@@H](OC(C)=O)c1ccc(OCCO)cc1)c1cnc2ccccc2c1` here?
Answer: 1.04 (inactive)

Question: For `COc1cc2c(cc1O)C(C1CC1)N(Cc1sc3ccccc3c1Cl)CC2` (stereo not given), which z-score is on record?
Answer: -1.54 (inactive)

Question: With `COc1cc2c(cc1O)C(c1cccs1)N(C)CC2` (stereo not given) as the molecule, how does the z-score read?
Answer: 0.158 (inactive)

Question: For `CN1C=C(C(=O)OCCS(C)(=O)=O)C(C(=O)OCCS(C)(=O)=O)=CC(c2ccc(CO)cc2)=CC1C1CC1` (stereo not given), which z-score is on record?
Answer: 0.225 (inactive)

Question: With `Cc1ccc(N2C(=O)c3ccccc3[C@@H](C(=O)NC3CC3)[C@@H]2c2ccc(CO)cc2)nc1` as the molecule, how does the z-score read?
Answer: -0.0739 (inactive)

Question: With `O=C1C[C@@](C(=O)NCC(F)(F)F)(c2ccc([N+](=O)[O-])cc2)[C@@H](c2ccc(CO)cc2I)N1C1CCCCC1` as the molecule, how does the z-score read?
Answer: -0.629 (inactive)

Question: Which z-score does the source give for `Cc1ccc(S[C@]2(C(=O)NCCCN(C)C)CC(=O)N(Cc3cc(C(F)(F)F)cc(C(F)(F)F)c3)[C@@H]2c2ccc(CO)cc2)cc1` here?
Answer: -0.48 (inactive)

Question: Which z-score does the source give for `C=C(COC)/C(=C/C[C@@H](OC(=O)c1ccncc1)c1ccc(CO)o1)c1cc(C(=O)OC)ccc1OC` here?
Answer: 0.855 (inactive)

Question: Which z-score does the source give for `C=C[C@H](OC)[C@@H](OC(=O)Nc1ccc(OC)cc1)c1ccc(O)c(F)c1` here?
Answer: 0.496 (inactive)

Question: For `COCCOC(=O)N1C(=O)[C@@]2(c3cc(C#CC4(O)CCCCCC4)ccc31)[C@H](c1ccccc1OCCO)N1[C@H](c3ccccc3)[C@H](c3ccccc3)OC(=O)[C@H]1[C@@H]2C(=O)N1CCN(c2ncccn2)CC1`, which z-score is on record?
Answer: 0.888 (inactive)

Question: For `C=CC(=C)[C@H]1Oc2ccccc2S(=O)(=O)N2CCC[C@@H]12`, which z-score is on record?
Answer: -0.829 (inactive)

Question: Which z-score does the source give for `[N-]=[N+]=Nc1ccccc1[C@@H]1OC(c2ccc(OCCCO)cc2)=N[C@]1(Cc1ccccc1)C(=O)N1CCOCC1` here?
Answer: 0.123 (inactive)

Question: For `COCCOC(=O)N1C(=O)[C@@]2(c3cc(C#CCCO)ccc31)[C@H](C(N)=O)[C@H]1C(=O)O[C@H](c3ccccc3)[C@H](c3ccccc3)N1[C@@H]2c1ccc(O)cc1`, which z-score is on record?
Answer: -0.903 (inactive)

Question: Which z-score does the source give for `C=C(C(=O)CC[C@@H](OC(=O)c1cccnc1)c1ccccc1OCCO)C(C)C` here?
Answer: 0.151 (inactive)

Question: Which z-score does the source give for `C=CCNC(=O)[C@H]1[C@@H]2C(=O)O[C@@H](c3ccccc3)[C@@H](c3ccccc3)N2[C@@H](c2ccccc2OCCO)[C@]12C(=O)Nc1ccc(C#CCC(C(=O)OC)C(=O)OC)cc12` here?
Answer: 0.0038 (inactive)

test: probe aLefty1 binding on compound microarray – biochemical, small-molecule microarray, 635/667 nm fluorescence, primary screen (AID 1153); conditions: higher = more signal;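 note: score merges spot fluorescence with signal-to-noise ratio from the scanned slide images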

Question: Which composite z-score does the source give for `CC(C)[Si]1(C(C)C)O[C@@H](c2ccccc2)c2cc(-c3ccc(-c4ccc(Cl)c(Cl)c4)o3)nc(-c3ccccc3)c21` here?
Answer: -0.0611

Question: For `OCCCC1=CC(c2cccs2)N(Cc2cc3c(cc2Br)OCO3)CC1` (stereo not given), which composite z-score is on record?
Answer: 0.187

Question: Which composite z-score does the source give for `CCOC(=O)C[C@H]1[C@H](OC(=O)c2ccc(C(=O)c3ccccc3)cc2)[C@@H](NC(=O)c2ccc3ccccc3c2)c2cc(OCCCO)ccc2N1C(=O)Cc1ccc(OC)cc1` here?
Answer: 0.138

Question: With `C=C(CC1([C@@H](NP(=O)(c2ccccc2)c2ccccc2)[C@H]2C[C@@H]2CCCC)CC1)c1ccccc1` as the molecule, how does the composite z-score read?
Answer: 0.568

Question: Which composite z-score does the source give for `COc1cc(COC(C)=O)ccc1OC(C)=O` here?
Answer: 0.383

Question: Which composite z-score does the source give for `C=C(CCCC)/C(=C/C[C@@H](OC(=O)c1ccncc1)c1ccc(OCCO)cc1)c1cc(C(=O)OC)ccc1OC` here?
Answer: -0.0984

Question: Which composite z-score does the source give for `C=C(CCCC)C(=O)CC[C@@H](OC(=O)c1ccccc1-c1ccccc1C(=O)O)c1ccc(OCCO)cc1` here?
Answer: -0.23

Question: With `COCCOC(=O)N1C(=O)[C@@]2(c3cc(C#CCC(C(=O)OC)C(=O)OC)ccc31)[C@H](C(=O)Nc1nc3ccccc3s1)[C@H]1C(=O)O[C@H](c3ccccc3)[C@H](c3ccccc3)N1[C@@H]2c1ccccc1OCCO` as the molecule, how does the composite z-score read?
Answer: 0.212

Question: For `NC(=O)N1C(=O)C2C(C1=O)C1C=C(c3ccc(CO)cc3)C2C(c2cccs2)N1Cc1cccc(OC(F)(F)F)c1` (stereo not given), which composite z-score is on record?
Answer: 0.424

Question: With `COCCOC(=O)N1C(=O)[C@@]2(c3cc(C#CCNC(N)=O)ccc31)[C@H](C(=O)N1CCN(c3ncccn3)CC1)[C@H]1C(=O)O[C@H](c3ccccc3)[C@H](c3ccccc3)N1[C@@H]2c1ccc(OCCO)cc1` as the molecule, how does the composite z-score read?
Answer: 0.267

Question: For `CCCc1cc2c(n1Cc1cc(F)cc(F)c1)C(C)C1CN(C(=O)c3ccccc3)C(C)(C(=O)OC)C21` (stereo not given), which composite z-score is on record?
Answer: 0.269

Question: For `CCCC[C@@H]1C[C@H]1[C@@H](NC(=O)c1ccco1)c1ccc(-c2ccccc2)cc1`, which composite z-score is on record?
Answer: 0.142

Question: With `C=CC[C@@]12N=C(c3ccc(OCCCO)cc3)O[C@@H]1c1ccccc1N(C)C2=O` as the molecule, how does the composite z-score read?
Answer: 0.349

Question: With `COC(=O)[C@@]1(Cc2ccccc2)N=C(c2ccc(OCCCO)cc2)O[C@H]1c1ccccc1` as the molecule, how does the composite z-score read?
Answer: 0.236

Question: Which composite z-score does the source give for `COc1cccc(-c2cccc(=O)o2)c1` here?
Answer: 0.565

Question: For `C=C[C@H](CO[Si](CC)(CC)CC)N(Cc1ccc(OC(C)=O)c(OC)c1)S(=O)(=O)c1ccc(Br)cc1`, which composite z-score is on record?
Answer: 0.698

Question: Which composite z-score does the source give for `NC(=O)NCC#Cc1ccc2c(c1)[C@]1(C(=O)N2)[C@H](c2ccc(O)cc2)N2[C@H](c3ccccc3)[C@H](c3ccccc3)OC(=O)[C@H]2[C@@H]1C(=O)O` here?
Answer: -0.573

Question: For `COC(=O)C[C@H]1O[C@]2(C(=O)N(C)c3ccccc32)[C@@H](C)[C@@H]1[Si](C)(C)F`, which composite z-score is on record?
Answer: 0.0982

Question: Which composite z-score does the source give for `O=C1C2C=CC(C(O)c3cc(C(F)(F)F)cc(C(F)(F)F)c3)N(n3cnnc3)C2C(=O)N1Cc1ccccc1` (stereo not given) here?
Answer: 0.197

Question: Which composite z-score does the source give for `Cc1nc2cc(Br)ccc2c(=O)o1` here?
Answer: 0.442

Question: With `C=C(CCCC)/C(=C/C[C@@H](OC(C)=O)c1ccc(OCCO)cc1)c1cnc2ccccc2c1` as the molecule, how does the composite z-score read?
Answer: 0.0038

Question: With `COc1cc2c(cc1O)C(C1CC1)N(Cc1sc3ccccc3c1Cl)CC2` (stereo not given) as the molecule, how does the composite z-score read?
Answer: -0.0162

Question: Which composite z-score does the source give for `COc1cc2c(cc1O)C(c1cccs1)N(C)CC2` (stereo not given) here?
Answer: -0.103

Question: For `CN1C=C(C(=O)OCCS(C)(=O)=O)C(C(=O)OCCS(C)(=O)=O)=CC(c2ccc(CO)cc2)=CC1C1CC1` (stereo not given), which composite z-score is on record?
Answer: -0.147

Question: For `Cc1ccc(N2C(=O)c3ccccc3[C@@H](C(=O)NC3CC3)[C@@H]2c2ccc(CO)cc2)nc1`, which composite z-score is on record?
Answer: -0.138

Question: With `O=C1C[C@@](C(=O)NCC(F)(F)F)(c2ccc([N+](=O)[O-])cc2)[C@@H](c2ccc(CO)cc2I)N1C1CCCCC1` as the molecule, how does the composite z-score read?
Answer: 0.165

Question: Which composite z-score does the source give for `Cc1ccc(S[C@]2(C(=O)NCCCN(C)C)CC(=O)N(Cc3cc(C(F)(F)F)cc(C(F)(F)F)c3)[C@@H]2c2ccc(CO)cc2)cc1` here?
Answer: -0.506

Question: Which composite z-score does the source give for `C=C(COC)/C(=C/C[C@@H](OC(=O)c1ccncc1)c1ccc(CO)o1)c1cc(C(=O)OC)ccc1OC` here?
Answer: 0.062

Question: With `C=C[C@H](OC)[C@@H](OC(=O)Nc1ccc(OC)cc1)c1ccc(O)c(F)c1` as the molecule, how does the composite z-score read?
Answer: 0.0921

Question: Which composite z-score does the source give for `COCCOC(=O)N1C(=O)[C@@]2(c3cc(C#CC4(O)CCCCCC4)ccc31)[C@H](c1ccccc1OCCO)N1[C@H](c3ccccc3)[C@H](c3ccccc3)OC(=O)[C@H]1[C@@H]2C(=O)N1CCN(c2ncccn2)CC1` here?
Answer: -0.0437

Question: Which composite z-score does the source give for `C=CC(=C)[C@H]1Oc2ccccc2S(=O)(=O)N2CCC[C@@H]12` here?
Answer: 0.131

Question: For `[N-]=[N+]=Nc1ccccc1[C@@H]1OC(c2ccc(OCCCO)cc2)=N[C@]1(Cc1ccccc1)C(=O)N1CCOCC1`, which composite z-score is on record?
Answer: 0.391

Question: With `COCCOC(=O)N1C(=O)[C@@]2(c3cc(C#CCCO)ccc31)[C@H](C(N)=O)[C@H]1C(=O)O[C@H](c3ccccc3)[C@H](c3ccccc3)N1[C@@H]2c1ccc(O)cc1` as the molecule, how does the composite z-score read?
Answer: -0.15

Question: For `C=C(C(=O)CC[C@@H](OC(=O)c1cccnc1)c1ccccc1OCCO)C(C)C`, which composite z-score is on record?
Answer: 0.106

Question: With `C=CCNC(=O)[C@H]1[C@@H]2C(=O)O[C@@H](c3ccccc3)[C@@H](c3ccccc3)N2[C@@H](c2ccccc2OCCO)[C@]12C(=O)Nc1ccc(C#CCC(C(=O)OC)C(=O)OC)cc12` as the molecule, how does the composite z-score read?
Answer: 0.924
